Source: ChEMBL document CHEMBL4513146, “CO-ADD screening of Karazin Kharkiv National University (Ukraine) compounds”
Potency and affinity values are given separately.

Key:
Klebsiella pneumoniae = conditions: Concentration 32 ug.mL-1;; ASSAY_TEST Inhibition of Bacterial Growth; detection method Absorption (OD600); MEDIA CAMHB; plate type 384well; NBS; CORNING #3640; time 18 hr
Candida albicans = conditions: Concentration 32 ug.mL-1; ASSAY_TEST Inhibition of Fungal Growth; detection method Absorption (OD530)
Cryptococcus neoformans = conditions: Concentration 32 ug.mL-1; ASSAY_TEST Inhibition of Fungal Growth; detection method Resazurin; Absorption (OD600-OD570); plate type 384well; NBS; CORNING #3640

SMILES	Inhibition (Klebsiella pneumoniae)	Inhibition (Candida albicans)	Inhibition (Cryptococcus neoformans)
COC(=O)c1cccc(NC(=O)Cn2nc3c(Sc4ccc(C)cc4C)nccn3c2=O)c1	13.86%	-2.57%	-30.13%
COc1ccccc1-n1ccn2c(SCc3cccc(F)c3)nnc2c1=O	7.21%	2.05%	-9.16%
Cc1ccc(-c2ccc3nnc(CCC(=O)NCc4ccc(Br)cc4)n3n2)cc1	19%	1.12%	-7.91%
COC(=O)c1ccc(NC(=O)CSc2nnc3ccc(C(=O)Nc4cccc(F)c4)cn23)cc1	4.63%	2.52%	-5.98%
CN(C(=O)Cn1nc2n(Cc3cccs3)c(=O)c3sccc3n2c1=O)c1ccccc1	-2.89%	0.01%	-9.21%
COc1ccc(CNC(=O)CSc2nnc3c4cc(-c5ccc(C)cc5)nn4ccn23)cc1	9.18%	1.16%	-27.11%
CCc1ccc(NC(=O)CSc2nnc3c(=O)n(-c4ccccc4)ccn23)cc1	10.7%	2.07%	-14.31%
Cc1cccc(CN(c2cc(C)cc(C)c2)S(=O)(=O)c2cccn3c(C)nnc23)c1	4.64%	1.12%	-10.57%
Cc1ccc(-c2ccc3nn(CC(=O)Nc4ccc(C#N)cc4)c(=O)n3n2)cc1C	8.41%	3.47%	-12.02%
C=Cc1ccc(CN(c2ccc3c(c2)OCO3)S(=O)(=O)c2ccc3nncn3c2)cc1	11.26%	1.71%	-6.68%
O=C(CCc1nnc2c(N3CCCCC3)nc3ccccc3n12)NCc1ccc(Br)cc1	7.61%	2.54%	-23.12%
CCCN(C)c1nccn2c(=O)n(CC(=O)Nc3ccc(OC)c(Cl)c3)nc12	9.65%	7.19%	-3.69%
Cc1ccc(NC(=O)Cn2c(=O)c3nnc(C)n3c3ccccc32)cc1F	7.95%	2.03%	-16.64%
Cc1ccc(Sc2nccn3c(=O)n(CC(=O)Nc4ccc(Br)cc4C)nc23)c(C)c1	-0.35%	-0.15%	-17.66%
CC(C)(C)Sc1ccc2nn(CC(=O)Nc3ccccc3Cl)c(=O)n2n1	9.71%	5.29%	-25.66%
COc1ccc(-c2cc3c4nn(CC(=O)Nc5ccccc5OC)c(=O)n4ccn3n2)cc1	7.14%	0.94%	-14.32%
CC(C)Cn1c(=O)c2sccc2n2c(=O)n(CC(N)=O)nc12	-1.97%	-1.59%	-19.03%
Cc1ccc(NC(=O)Cn2nc3ccc(-c4ccc(C)c(C)c4)nn3c2=O)cc1	11.7%	-0.59%	-13.68%

SMILES	Inhibition (Klebsiella pneumoniae)	Inhibition (Candida albicans)	Inhibition (Cryptococcus neoformans)
COc1ccc(NC(=O)Cn2nc3c4cc(-c5ccc(Cl)cc5)nn4ccn3c2=O)c(OC)c1	16.21%	1.15%	-23.56%
COc1ccc(NC(=O)c2ccc3nn(CC(=O)Nc4ccc(C(C)C)cc4)c(=O)n3c2)cc1	5.27%	10.58%	-13.36%
COc1ccccc1N1CCN(C(=O)CSc2nnc3c(=O)n(-c4ccc(F)cc4)ccn23)CC1	11.85%	1.66%	-8.01%
CCc1ccc(N(Cc2ccccc2C)S(=O)(=O)c2cccn3c(C)nnc23)cc1	3.93%	5.07%	-8.38%
Cc1ccc(-n2ccn3c(SCC(=O)N4CCN(c5ccc(F)cc5)CC4)nnc3c2=O)cc1C	1.76%	0.36%	-5.04%
COc1ccc(N2CCN(C(=O)Cn3nc4c(Oc5ccc(C)cc5)nccn4c3=O)CC2)cc1	7.21%	1.27%	-9.68%
CCc1nnc2c(S(=O)(=O)N(Cc3ccccc3C)c3ccc(C(C)C)cc3)cccn12	3.73%	21.84%	-8.38%
O=C(Cn1nc2c3c4c(sc3ncn2c1=O)CCCC4)NCc1ccccc1Cl	0.41%	2.22%	-5.52%
CCOC(=O)c1ccc(NC(=O)Cn2nc3c(Oc4ccccc4)nccn3c2=O)cc1	1.59%	-0.16%	-7.75%
CC(C)c1ccc(NC(=O)Cn2nc3c(N4CCCCC4)nccn3c2=O)cc1	10.38%	4.27%	-12.25%
O=C(Cn1nc2c(N3CCN(c4ccccc4)CC3)nccn2c1=O)Nc1ccc2c(c1)OCO2	5.9%	4.15%	-7.4%
CCCCn1c(=O)c2sccc2n2c(CCC(=O)Nc3ccc(OC(F)(F)F)cc3)nnc12	7.36%	-0.1%	-18.58%
O=C(Cn1nc2ccc(SCc3ccc(Cl)cc3)nn2c1=O)Nc1cccc(F)c1	-5.89%	31.36%	-11.95%
O=C(Cn1nc2c(SCc3ccccc3)nccn2c1=O)NCc1ccccc1	-8.41%	20.32%	-13.69%
Cc1ccc(-c2ccc3nn(Cc4cccc(Cl)c4)c(=O)n3n2)cc1C	12.21%	1.14%	-10.16%
COC(=O)c1cccc(NC(=O)Cn2nc3c(Oc4ccccc4)nccn3c2=O)c1	3.42%	3.07%	-9.43%
Cc1cc2nn(CC(=O)Nc3cc(F)cc(F)c3)c(=O)n2c(Nc2ccc(F)c(C)c2)n1	18.09%	3.34%	-11.58%
COc1ccc(Cn2nc3ccc(-c4ccccc4)nn3c2=O)cc1F	8.32%	1.33%	-0.36%
